Source: PubChem BioAssay

system: PRMT1 (protein arginine N-methyltransferase 1); experiment: small molecules binding arginine methyltransferase PRMT1 – biochemical, small-molecule microarray, 635 nm fluorescence, primary screen (AID 1088); conditions: higher = more signal;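 further: binding of Prmt1 protein to compounds spotted on small-molecule microarray slides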

SMILES	composite z-score
COCC(=C=CC[C@@H](O)c1ccccc1OCCO)C[C@@H](O)c1ccccn1	1.29
COc1ccc([Si](C)(C)[C@H]2[C@H](CCO)O[C@@]3(C(=O)N(Cc4cccc(N5CCOC5=O)c4)c4ccccc43)[C@@H]2C)cc1	1.39
COC(=O)C(CC#Cc1ccc2c(c1)[C@]1(C(=O)N2)[C@H](C(=O)N2CCc3cc(OC)c(OC)cc3C2)[C@H]2C(=O)O[C@H](c3ccccc3)[C@H](c3ccccc3)N2[C@@H]1c1ccc(O)cc1)C(=O)OC	1.48
COc1ccc([Si](C)(C)[C@H]2[C@H](CCn3cc(CCO)nn3)O[C@@]3(C(=O)N(Cc4cccc(N5C(=O)c6cccc7cccc5c67)c4)c4ccccc43)[C@@H]2C)cc1	1.46
C[C@H]1ON(c2ccccc2)[C@@H](c2ccccc2)[C@@H]1C(=O)N1C(=O)OC[C@@H]1c1ccccc1	0.648
COc1ccc(C#Cc2ccc3c(c2)[C@]2(C(=O)N3)[C@H](C(=O)O)[C@H]3C(=O)O[C@H](c4ccccc4)[C@H](c4ccccc4)N3[C@@H]2c2ccc(OCCO)cc2)cc1	1.55
C=CCC(OC(C)=O)[C@@H]1[C@@H](N(Cc2ccc(-c3ccccc3)cc2)C(=O)Cc2ccc(OC)cc2)c2cc(OCCCO)ccc2N1C(=O)c1ccc(-c2ccccc2)cc1 (stereo not given in full)	-0.0413
Cc1ccc(S[C@]2(C(=O)NCC(C)C)CC(=O)N(C3CCCCC3)[C@@H]2c2ccc(CO)cc2I)cc1	1.56
COC(=O)C(CC#Cc1ccc2c(c1)[C@]1(C(=O)N2)[C@H](c2ccc(OCCO)cc2)N2[C@H](c3ccccc3)[C@H](c3ccccc3)OC(=O)[C@H]2[C@@H]1C(=O)O)C(=O)OC	1.53
[N-]=[N+]=NCc1ccccc1C[C@@]1(C(=O)NCCN2CCOCC2)N=C(c2ccc(OCCCO)cc2)O[C@@H]1c1ccccc1CN=[N+]=[N-]	1.56
C[C@]12C(=O)N(CCCO)[C@@H]3C(=O)N(c4ccc(Cl)cc4)CC=CC31O[C@@H]1/C=C\CCCOC(=O)C12 (stereo not given in full)	0.868
CCCCC(O)C1C=CC2C(=O)N(Cc3ccccc3)C(=O)C2N1n1cnnc1 (stereo not given)	0.623
Cc1ccccc1C(O)C1C=CC2C(=O)N(C)C(=O)C2N1Nc1ccc([N+](=O)[O-])cc1[N+](=O)[O-] (stereo not given)	1.56
COCCOC(=O)N1C(=O)[C@@]2(c3cc(C#Cc4ccc(OC)cc4)ccc31)[C@H](C(=O)N1CCc3cc(OC)c(OC)cc3C1)[C@H]1C(=O)O[C@H](c3ccccc3)[C@H](c3ccccc3)N1[C@@H]2c1ccc(OCCO)cc1	1.33
O=c1c2ccc(Br)cc2nc(-c2ccccc2)n1Cc1cccc(O)c1	0.529
Cc1ccc(S[C@]2(C(=O)NCCN3CCOCC3)CC(=O)N(C3Cc4ccccc4C3)[C@@H]2c2ccc(CO)cc2)cc1	1.42
C=CC[C@@]1(C(=O)NCCN2CCOCC2)N=C(c2ccc(OCCCO)cc2)O[C@@H]1c1ccccc1	1.54
C[C@H]1NC(=O)C([C@@H](C)OCc2ccccc2)NC(=O)[C@@]23C(=O)N[C@@H](Cc4ccccc4)C2[C@H](C)[C@@]2(C)O[C@H]2C3/C=C/CC/C=C/CNC1=O (stereo not given in full)	-0.1

SMILES	composite z-score
C/C=C/[C@@H](CCn1cc([C@H](O)c2ccccc2)nn1)[Si](C)(C)c1ccc(OC)cc1	1.03
CCCC=C(CCC)[C@@H](NC(=O)Cc1ccccc1)c1ccc(C(=O)OC)cc1	0.658
C=C(COC)/C(=C/C[C@@H](OC(=O)c1ccncc1)c1cccc(OCCO)c1)c1cc(C(=O)OC)ccc1OC	1.56
COc1cc(NN2C(C(O)c3ccc(I)cc3)C=CC3C(=O)N(C)C(=O)C32)cc(OC)c1OC (stereo not given)	0.0146
COCCCNC(=O)[C@@]1(Cc2ccccc2CN=[N+]=[N-])N=C(c2ccc(OCCCO)cc2)O[C@H]1c1ccccc1N=[N+]=[N-]	1.31
O=C(CS)NCCCCCNC(=O)[C@@H]1C[C@@H]2C(=O)N3CCC[C@H]3C(=O)N2[C@@H]1c1ccc(O)cc1	1.09
Cc1cc(C)c(C(O)C2C=CC3C(=O)N(c4ccccc4)C(=O)C3N2Nc2ccc([N+](=O)[O-])cc2)c(C)c1 (stereo not given)	1.54
C=C[C@H](C)[C@H](OC(=O)Nc1ccc(SC)cc1)c1ccc(O)c2ccccc12	0.214
COC(=O)C(CC#Cc1ccc2c(c1)[C@]1(C(=O)N2)[C@H](C(=O)N2CCc3cc(OC)c(OC)cc3C2)[C@H]2C(=O)O[C@H](c3ccccc3)[C@H](c3ccccc3)N2[C@@H]1c1ccc(OCCO)cc1)C(=O)OC	1.55
COC(=O)[C@@]1(Cc2ccc(OC)cc2)[C@H]2c3cc(C(=O)N4CCCC4)n(CCc4ccc(O)c(OC)c4)c3C[C@H]2CN1C(=O)c1ccccc1	-1.53
O=C1N(CCS(=O)(=O)c2ccccc2)Cc2ccccc2C[C@@]12COC(c1ccc(OCCCO)cc1)=N2	1.54
CC(C)C[C@H]1NC(=O)[C@H](C)NC(=O)[C@@]23C(=O)N[C@@H](Cc4ccccc4)C2[C@H](C)[C@@]2(C)O[C@H]2C3/C=C/C/C=C\CNC1=O (stereo not given in full)	0.653
COc1ccc([Si](C)(C)[C@H]2[C@H](CC(=O)N3CCC[C@H]3CO)O[C@@]3(C(=O)N(Cc4ccc(N5C(=O)c6cccc7cccc5c67)cc4)c4ccccc43)[C@@H]2C)cc1	1.54
COc1cccc(C)c1NC(=O)O[C@H]1[C@H](OC(=O)Nc2ccccc2)[C@H](OC(=O)Nc2ccccc2)[C@@H](OC)O[C@@H]1CO	1.55
C=CCC(OC(C)=O)[C@@H]1[C@@H](N(Cc2ccc(-c3ccccc3)cc2)C(=O)c2cccc3ccccc23)c2cc(OCCCO)ccc2N1C(=O)c1ccc2ccccc2n1 (stereo not given in full)	0.171
O=C1O[C@H](c2ccccc2)[C@H](c2ccccc2)N2[C@H]1[C@@H](C(=O)N1CCN(c3ncccn3)CC1)[C@]1(C(=O)Nc3ccc(C#CCCO)cc31)[C@H]2c1ccc(OCCO)cc1	1.54
COC(=O)[C@@]1(Cc2ccccc2N=[N+]=[N-])N=C(c2ccc(OCCCO)cc2)O[C@H]1c1ccccc1	1.14
